Results: the antibiotic and cytotoxicity screens of Wong et al. (2023)
Among all 39,000 compounds or so, about 3,300 (8.5%) were called active. Only a selection was taken, and actives are over-represented in it overall.

tested on: HepG2; assay: cytotoxicity call (relative viability < 0.9); settings: 10 µM

Question: How did the cytotoxicity call turn out when `Cc1noc(C2CNC2)n1` was run?
Answer: inactive

Question: How did the cytotoxicity call turn out when `CN(C)Cc1cn(CC[C@H]2CC[C@@H](NS(=O)(=O)c3ccccc3)[C@H](CO)O2)nn1` was run?
Answer: inactive

Question: For `C[C@@H]1CN([C@@H](C)CO)C(=O)c2cc(NS(=O)(=O)c3cn(C)cn3)ccc2O[C@@H](C)CCCCO[C@@H]1CN(C)C(=O)Nc1cccc2ccccc12`, which cytotoxicity call is on record?
Answer: active

Question: Which cytotoxicity call does the source give for `CCS(=O)(=O)N1C[C@]2(CN(C2)C(=O)Nc2ccc(cc2)F)c2c(n(c3cc(ccc23)OC)C)[C@H]1CO` here?
Answer: inactive

Question: `CO[C@H]1CN(C)C(=O)c2cc(NS(=O)(=O)c3cn(C)cn3)ccc2OC[C@@H](C)N(Cc2cccc(F)c2)C[C@@H]1C` was tested. Which cytotoxicity call did it give?
Answer: inactive

Question: `CN1CCC(=C2c3ccccc3CC(=O)c3sccc32)CC1.O=C(O)C=CC(=O)O` was tested. Which cytotoxicity call did it give?
Answer: inactive

Question: For `C[C@@H]1CN([C@H](C)CO)C(=O)c2c(c3ccccc3n2C)-c2ccccc2CO[C@@H]1CN(C)Cc1ccc(-c2ccccc2)cc1`, which cytotoxicity call is on record?
Answer: inactive

Question: How did the cytotoxicity call turn out when `C[C@@H]1CN([C@@H](C)CO)C(=O)c2cc(NC(=O)Nc3ccc(C(F)(F)F)cc3)ccc2O[C@H]1CN(C)Cc1ccc(-c2ccccc2)cc1` was run?
Answer: active

Question: How did the cytotoxicity call turn out when `C[C@H](CO)N1C[C@H](C)[C@@H](CN(C)C(=O)Nc2ccccc2)Oc2ccc(NC(=O)Cn3cnnn3)cc2C1=O` was run?
Answer: inactive

Question: Which cytotoxicity call does the source give for `C[C@@H]1CCCCO[C@H](CN(C)Cc2ccc(C(F)(F)F)cc2)[C@H](C)CN([C@@H](C)CO)C(=O)c2cc(NC(=O)Nc3ccccc3)ccc2O1` here?
Answer: active

Question: Which cytotoxicity call does the source give for `COc1ccc(NC(=O)Nc2ccc3c(c2)C(=O)N([C@H](C)CO)C[C@H](C)[C@H](CN(C)C(=O)Nc2ccccc2)OCCCC[C@@H](C)O3)cc1` here?
Answer: inactive

Question: With `C[C@H](CO)N1C[C@H](C)[C@H](CN(C)S(C)(=O)=O)Oc2ccc(NS(=O)(=O)c3ccccc3)cc2C1=O` as the compound, how does the cytotoxicity call read?
Answer: inactive

Question: With `C[C@@H]1CCCCO[C@@H](CN(C)Cc2ccc3c(c2)OCO3)[C@@H](C)CN([C@@H](C)CO)C(=O)c2cc(NC(=O)Nc3ccc4c(c3)OCO4)ccc2O1` as the compound, how does the cytotoxicity call read?
Answer: active

Question: `C[C@@H]1CN([C@H](C)CO)C(=O)c2cccc(NC(=O)C3CC3)c2O[C@H]1CN(C)Cc1ccc(Oc2ccccc2)cc1` was tested. Which cytotoxicity call did it give?
Answer: inactive

Question: With `C[C@@H]1CCCCO[C@H](CN(C)C(=O)Cc2ccccc2)[C@H](C)CN([C@@H](C)CO)C(=O)c2cc(NS(=O)(=O)c3ccc(Cl)cc3)ccc2O1` as the compound, how does the cytotoxicity call read?
Answer: inactive

Question: Which cytotoxicity call does the source give for `C[C@H]1CN([C@@H](C)CO)S(=O)(=O)c2ccc(C#CC3CC3)cc2O[C@H]1CN(C)Cc1ccccc1F` here?
Answer: inactive

Question: Which cytotoxicity call does the source give for `CN(CCO)c1ccccn1` here?
Answer: inactive

Question: Which cytotoxicity call does the source give for `O=C(O[C@H]1[C@H](O)[C@@H](CO)O[C@H](c2c(O)cc(O)c(C(=O)c3ccc(O)cc3)c2O)[C@H]1OC(=O)c1cc(O)c(O)c(O)c1)c1cc(O)c(O)c(O)c1` here?
Answer: active

Question: How did the cytotoxicity call turn out when `C[C@H](N)CCC(=O)NCS(=O)(=O)O` was run?
Answer: inactive

Question: With `CO[C@@H](CN(C)C(=O)c1ccccc1F)[C@H](C)CN([C@@H](C)CO)S(=O)(=O)c1ccc(Cl)cc1` as the compound, how does the cytotoxicity call read?
Answer: inactive

Question: `COC(=O)CCCCCCC(=O)Nc1ccc(NC(=O)CCCC[P+](c2ccccc2)(c2ccccc2)c2ccccc2)cc1` was tested. Which cytotoxicity call did it give?
Answer: inactive

Question: How did the cytotoxicity call turn out when `CO[C@@H]1CN(C)C(=O)c2ccc(NS(=O)(=O)CC(F)(F)F)cc2OC[C@@H](C)N(C(=O)c2ccc3c(c2)OCO3)C[C@@H]1C` was run?
Answer: inactive

Question: How did the cytotoxicity call turn out when `NC(=O)CCCCC(N)=O` was run?
Answer: inactive

Question: With `O=C/C=C/c1ccccc1Cl` as the compound, how does the cytotoxicity call read?
Answer: inactive

Question: `COc1ccc(-c2cnc3c(c2)C(=O)N([C@H](C)CO)C[C@@H](C)[C@H](CN(C)C(=O)C2CCOCC2)O3)cc1` was tested. Which cytotoxicity call did it give?
Answer: inactive

Question: Which cytotoxicity call does the source give for `C[C@@H]1CCCCO[C@@H](CN(C)S(=O)(=O)c2cn(C)cn2)[C@@H](C)CN([C@H](C)CO)C(=O)c2cc(NC(=O)c3ccncc3)ccc2O1` here?
Answer: inactive

Question: `COC(=O)C(CCCN1C(=O)c2ccccc2C1=O)(NC(C)=O)c1nn[nH]n1` (centres undefined) was tested. Which cytotoxicity call did it give?
Answer: active

Question: For `COc1ccc(NC(=O)Nc2ccc3c(c2)C(=O)N([C@@H](C)CO)C[C@@H](C)[C@H](CN(C)CC2CCCCC2)OCCCC[C@@H](C)O3)cc1`, which cytotoxicity call is on record?
Answer: inactive

Question: For `Cc1noc(C)c1S(=O)(=O)Nc1ccc2c(c1)C(=O)N([C@@H](C)CO)C[C@@H](C)[C@@H](CN(C)C(=O)Nc1ccc(C(F)(F)F)cc1)OCCCC[C@H](C)O2`, which cytotoxicity call is on record?
Answer: inactive

Question: Which cytotoxicity call does the source give for `CSc1ccc2cc(CN(C[C@H]3CCCO3)C(=O)c3ccco3)c(N(C)Cc3csc(C)n3)nc2c1` here?
Answer: inactive

Question: `CC(C)c1c(O)ccc2c1CC[C@H]1C(C)(C)CCC[C@]21C` was tested. Which cytotoxicity call did it give?
Answer: active

Question: With `C[C@H](CO)N1C[C@H](C)[C@H](CN(C)Cc2ccc(C(=O)Nc3ccccc3N)cc2)Oc2c(NC(=O)c3ccc(-c4nccs4)cc3)cccc2C1=O` as the compound, how does the cytotoxicity call read?
Answer: inactive

Question: Which cytotoxicity call does the source give for `C[C@H](CO)N1C[C@H](C)[C@@H](CN(C)C(=O)CN2CCOCC2)Oc2ncc(-c3cncnc3)cc2C1=O` here?
Answer: inactive

Question: With `C[C@H](CO)N1C[C@H](C)[C@@H](CN(C)C(=O)Nc2ccc(C(F)(F)F)cc2)Oc2ccc(NC(=O)Cn3cnnn3)cc2CC1=O` as the compound, how does the cytotoxicity call read?
Answer: inactive

Question: `C[C@@H]1CCCCO[C@H](CN(C)C(=O)Nc2ccccc2)[C@H](C)CN([C@@H](C)CO)C(=O)c2cc(NS(=O)(=O)c3ccc(F)cc3)ccc2O1` was tested. Which cytotoxicity call did it give?
Answer: inactive

Question: For `C[C@H]1CN([C@@H](C)CO)C(=O)Cc2cc(NS(=O)(=O)c3ccc(F)cc3)ccc2O[C@H]1CN(C)Cc1ccc(Cl)c(Cl)c1`, which cytotoxicity call is on record?
Answer: active

Question: How did the cytotoxicity call turn out when `C[C@@H]1CN([C@H](C)CO)C(=O)c2cccc(NC(=O)Nc3ccc(F)cc3)c2O[C@@H]1CN(C)Cc1ccc(Cl)c(Cl)c1` was run?
Answer: inactive

Question: `C[C@H](CO)N1C[C@H](C)[C@H](CN(C)Cc2ccc(-c3ccccc3)cc2)Oc2ccc(NS(=O)(=O)c3cccs3)cc2C1=O` was tested. Which cytotoxicity call did it give?
Answer: inactive

Question: For `COc1ccc(S(=O)(=O)Nc2ccc3c(c2)CC(=O)N([C@H](C)CO)C[C@@H](C)[C@@H](CN(C)Cc2ccc(Cl)c(Cl)c2)O3)cc1`, which cytotoxicity call is on record?
Answer: active

Question: `C=C1COC(=O)[C@@H]2[C@@H](CO)[C@@H](O)C[C@H]12` was tested. Which cytotoxicity call did it give?
Answer: inactive

Question: `C[C@H]1CN([C@@H](C)CO)C(=O)c2cc(NC(=O)Cc3ccccc3)ccc2O[C@@H]1CN(C)Cc1ccc(Oc2ccccc2)cc1` was tested. Which cytotoxicity call did it give?
Answer: active

Question: How did the cytotoxicity call turn out when `C[C@H]1CN([C@@H](C)CO)C(=O)c2cc(NC(=O)CCCCCC(=O)Nc3ccccc3N)ccc2O[C@H]1CN(C)Cc1ccc(-c2ccccc2)cc1` was run?
Answer: inactive

Question: With `CO[C@@H]1CN(C)C(=O)c2ccc(NC(=O)C3CCOCC3)cc2OC[C@H](C)N(Cc2cccnc2)C[C@@H]1C` as the compound, how does the cytotoxicity call read?
Answer: inactive

Question: `O=S(=O)(O)c1cc(O)ccc1O` was tested. Which cytotoxicity call did it give?
Answer: active
